Laboratory results taken from PubChem BioAssay (EPA / NIEHS).
Records with an inconclusive call do not appear. Calls of active or inactive are those of the source. Rule for the calls: active = hit-call score of the fitted dose curve at least 0.9, where 1 is the maximum; inconclusive = response in the unintended direction; inactive = score below 0.9.

Experiments:
[1] = molecular target: human Neurotensin Receptor (NTS), NTSR1 (gene 4923) (UniProt P30989); assay: NVS_GPCR_hNTS: NovaScreen (NVS) G Protein-Coupled Receptor Assay for human Neurotensin Receptor (NTS) (AID 2283279)
Chain of human Neurotensin Receptor (NTS), NTSR1 (gene 4923) (P30989 whole entry, looked up): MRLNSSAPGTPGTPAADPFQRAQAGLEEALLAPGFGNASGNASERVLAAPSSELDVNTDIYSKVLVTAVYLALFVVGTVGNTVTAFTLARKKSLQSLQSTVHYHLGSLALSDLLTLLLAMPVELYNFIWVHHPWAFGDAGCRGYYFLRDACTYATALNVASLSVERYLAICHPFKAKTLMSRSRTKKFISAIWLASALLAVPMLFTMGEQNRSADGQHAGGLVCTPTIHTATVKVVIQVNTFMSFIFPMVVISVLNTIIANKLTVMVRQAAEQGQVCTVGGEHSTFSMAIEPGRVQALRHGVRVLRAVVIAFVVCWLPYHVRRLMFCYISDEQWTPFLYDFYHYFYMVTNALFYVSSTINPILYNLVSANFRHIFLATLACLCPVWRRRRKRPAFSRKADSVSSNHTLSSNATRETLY
How it was run: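 Compounds competed with a radiolabelled ligand for binding to CHO-derived human neurotensin receptor; bound signal counted after filtration, 1 h. Screened first at a single concentration of 25 uM in duplicate, then concentration series to 50 uM maximum for actives.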

[2] = molecular target: human Leukotriene B4 Receptor 1 (LTB4-BLT1), LTB4R (gene 1241) (UniProt Q15722); assay: NVS_GPCR_hLTB4_BLT1: NovaScreen (NVS) G Protein-Coupled Receptor Assay for human Leukotriene B4 Receptor 1 (LTB4-BLT1) (AID 2283271)
Chain of human Leukotriene B4 Receptor 1 (LTB4-BLT1), LTB4R (gene 1241) (Q15722 whole entry, looked up): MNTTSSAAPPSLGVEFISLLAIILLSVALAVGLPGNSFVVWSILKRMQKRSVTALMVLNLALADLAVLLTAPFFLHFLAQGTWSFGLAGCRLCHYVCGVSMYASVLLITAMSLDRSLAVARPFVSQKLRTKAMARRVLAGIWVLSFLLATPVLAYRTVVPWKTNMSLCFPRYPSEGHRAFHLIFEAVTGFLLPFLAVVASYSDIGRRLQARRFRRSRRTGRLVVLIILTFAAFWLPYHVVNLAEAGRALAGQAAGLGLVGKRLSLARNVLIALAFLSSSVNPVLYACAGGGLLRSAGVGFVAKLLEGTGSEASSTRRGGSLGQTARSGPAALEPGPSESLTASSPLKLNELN
How it was run: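 Cell-free human neutrophil receptor preparation, 1 h exposure, radioligand binding read by filter scintillation counting. Single 25 uM duplicate screen, then concentration series topping at 50 uM; binding loss scored against DMSO baseline.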

[3] = molecular target: Muscarinic acetylcholine receptor M2 (Homo sapiens) (UniProt P08172); assay: NVS_GPCR_hM2: NovaScreen (NVS) G Protein-Coupled Receptor Assay for human Muscarinic, M2 Receptor (AID 2283273)
Chain of Muscarinic acetylcholine receptor M2 (Homo sapiens) (P08172 whole entry, looked up): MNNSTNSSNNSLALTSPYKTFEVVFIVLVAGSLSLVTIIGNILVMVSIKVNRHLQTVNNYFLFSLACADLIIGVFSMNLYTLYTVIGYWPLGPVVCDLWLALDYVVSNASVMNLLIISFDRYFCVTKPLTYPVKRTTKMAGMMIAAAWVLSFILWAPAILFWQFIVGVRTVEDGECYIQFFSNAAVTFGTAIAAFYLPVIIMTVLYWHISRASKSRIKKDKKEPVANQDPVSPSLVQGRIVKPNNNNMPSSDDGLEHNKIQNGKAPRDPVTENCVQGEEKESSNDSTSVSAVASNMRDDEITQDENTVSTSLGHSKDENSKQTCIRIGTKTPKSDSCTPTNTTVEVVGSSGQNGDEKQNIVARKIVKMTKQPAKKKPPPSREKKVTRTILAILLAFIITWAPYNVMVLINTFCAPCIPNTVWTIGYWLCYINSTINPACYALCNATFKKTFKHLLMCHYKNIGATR
How it was run: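 Radioligand competition binding, cell-free, receptor from CHO; 1 h incubation; scintillation detection. Primary testing at 25 uM in duplicate.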

[4] = molecular target: Neuropeptide Y receptor type 2 (Homo sapiens) (UniProt P49146); assay: NVS_GPCR_hNPY2: NovaScreen (NVS) G Protein-Coupled Receptor Assay for human Neuropeptide Receptor Y2 (NPY2) (AID 2283277)
Chain of Neuropeptide Y receptor type 2 (Homo sapiens) (P49146 whole entry, looked up): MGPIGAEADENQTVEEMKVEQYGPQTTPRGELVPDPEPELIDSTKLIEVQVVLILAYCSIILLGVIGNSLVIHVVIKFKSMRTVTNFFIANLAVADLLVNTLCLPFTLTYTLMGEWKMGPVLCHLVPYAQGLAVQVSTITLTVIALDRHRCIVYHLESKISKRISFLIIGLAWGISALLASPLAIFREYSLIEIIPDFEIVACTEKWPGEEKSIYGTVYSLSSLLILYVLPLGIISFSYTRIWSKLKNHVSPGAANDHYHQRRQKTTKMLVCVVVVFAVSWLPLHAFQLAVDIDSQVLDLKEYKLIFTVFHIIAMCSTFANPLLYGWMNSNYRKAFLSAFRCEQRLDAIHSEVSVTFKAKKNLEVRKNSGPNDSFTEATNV
How it was run: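 Chemicals were first tested in duplicate at 25 uM, then actives in singleton concentration series to 50 uM. Tracer binding to SK-N-MC-derived protein measured cell-free after 1 h via filter scintillation; signal loss relative to DMSO.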

[5] = molecular target: D(1A) dopamine receptor (Homo sapiens) (UniProt P21728); assay: NVS_GPCR_hDRD1: NovaScreen (NVS) G Protein-Coupled Receptor Assay for human Dopamine Receptor D1 (DRD1) (AID 2283269)
Chain of D(1A) dopamine receptor (Homo sapiens) (P21728 whole entry, looked up): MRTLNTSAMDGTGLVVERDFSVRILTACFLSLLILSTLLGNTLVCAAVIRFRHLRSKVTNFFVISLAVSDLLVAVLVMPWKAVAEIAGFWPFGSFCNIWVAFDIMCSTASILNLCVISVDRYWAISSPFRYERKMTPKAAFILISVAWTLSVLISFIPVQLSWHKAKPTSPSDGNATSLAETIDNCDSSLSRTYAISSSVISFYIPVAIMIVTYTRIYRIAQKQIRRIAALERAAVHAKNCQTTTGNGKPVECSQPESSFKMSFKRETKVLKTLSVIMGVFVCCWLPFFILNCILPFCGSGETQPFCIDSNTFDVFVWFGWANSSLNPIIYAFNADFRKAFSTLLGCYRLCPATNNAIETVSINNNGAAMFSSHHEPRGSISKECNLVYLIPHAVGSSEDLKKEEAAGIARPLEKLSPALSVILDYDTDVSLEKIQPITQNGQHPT
Protocol: NVS_GPCR_hDRD1 is a biochemical, single-readout assay that uses extracted gene-proteins from HEK293 in a cell-free assay. Measurements were taken 1 hour after chemical dosing in a 96-well plate.NVS_GPCR_hDRD1 is one of one assay component(s) measured or calculated from the NVS_GPCR_hDRD1 assay. It is designed to make measurements of radioligand binding, a form of binding reporter, as detected with scintillation counting signals by Filter-based radiodetection technology.Data from the assay component NVS_GPCR_hDRD1 was analyzed into 1 assay endpoint. This assay endpoint, NVS_GPCR_hDRD1, was analyzed in the positive analysis fitting direction relative to DMSO as the negative control and baseline of activity. Using a type of binding reporter, loss-of-signal activity can be used to understand changes in the binding as they relate to the gene DRD1. Furthermore, this assay endpoint can be referred to as a primary readout, because the performed assay has only produced 1 assay endpoint. To generalize the intended target to other relatable targets, this assay endpoint is annotated to the gpcr intended target family, where the subfamily is rhodopsin-like receptor.
Binding assays used specific radioligands (tritiated, iodinated) with non-radioactive competitive displacement ligands in agonist or antagonist protocols (as indicated) and various reference compounds and inhibitors to titrate specific binding to receptors and transporters. Most enzyme assays (CYPs, kinases, phosphatases, proteases, HDACs) used recombinant protein and specific substrates (fluorescence mostly, some colorimetric and radioactive) and inhibitors, followed by a biochemical separation of substrate and product. All assays for the biochemical HTS were initially run in duplicate at a single concentration (10 uM for CYP450 assays and 25 uM for all others). […] Each assay was run with positive and negative controls, and concurrent controls on every plate. The follow-up (secondary) screen tested active chemical-pairs in concentration series, as well as a few additional assays not tested in the primary screen, some selected negative inactives, and several cases re-run in the concentration series for confirmatory purposes.

[6] = molecular target: human Neurokinin, NK2 Receptor, TACR2 (gene 6865) (UniProt P21452); assay: NVS_GPCR_hNK2: NovaScreen (NVS) G Protein-Coupled Receptor Assay for human Neurokinin, NK2 Receptor (AID 2283278);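 note: actives reduce bound radioligand signal relative to DMSO baseline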
Chain of human Neurokinin, NK2 Receptor, TACR2 (gene 6865) (P21452 whole entry, looked up): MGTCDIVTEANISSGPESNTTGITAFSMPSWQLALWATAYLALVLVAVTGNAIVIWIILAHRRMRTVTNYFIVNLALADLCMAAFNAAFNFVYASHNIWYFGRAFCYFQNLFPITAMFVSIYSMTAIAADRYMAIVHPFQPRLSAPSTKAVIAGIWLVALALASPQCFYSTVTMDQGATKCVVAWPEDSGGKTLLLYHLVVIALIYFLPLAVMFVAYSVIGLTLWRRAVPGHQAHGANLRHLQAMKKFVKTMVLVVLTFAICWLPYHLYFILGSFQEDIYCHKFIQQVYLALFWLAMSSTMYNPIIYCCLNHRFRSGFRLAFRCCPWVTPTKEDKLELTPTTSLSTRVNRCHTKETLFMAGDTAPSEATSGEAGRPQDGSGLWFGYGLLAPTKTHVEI
How it was run: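 Radioligand binding on membranes from CHO cells expressing receptor, filter-based scintillation read 4 h after dosing. Initial duplicate screen at 25 uM, actives in concentration series; loss of signal versus DMSO.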

[7] = molecular target: Muscarinic acetylcholine receptor M3 (Homo sapiens) (UniProt P20309); assay: NVS_GPCR_hM3: NovaScreen (NVS) G Protein-Coupled Receptor Assay for human Muscarinic, M3 Receptor (AID 2283272)
Chain of Muscarinic acetylcholine receptor M3 (Homo sapiens) (P20309 whole entry, looked up): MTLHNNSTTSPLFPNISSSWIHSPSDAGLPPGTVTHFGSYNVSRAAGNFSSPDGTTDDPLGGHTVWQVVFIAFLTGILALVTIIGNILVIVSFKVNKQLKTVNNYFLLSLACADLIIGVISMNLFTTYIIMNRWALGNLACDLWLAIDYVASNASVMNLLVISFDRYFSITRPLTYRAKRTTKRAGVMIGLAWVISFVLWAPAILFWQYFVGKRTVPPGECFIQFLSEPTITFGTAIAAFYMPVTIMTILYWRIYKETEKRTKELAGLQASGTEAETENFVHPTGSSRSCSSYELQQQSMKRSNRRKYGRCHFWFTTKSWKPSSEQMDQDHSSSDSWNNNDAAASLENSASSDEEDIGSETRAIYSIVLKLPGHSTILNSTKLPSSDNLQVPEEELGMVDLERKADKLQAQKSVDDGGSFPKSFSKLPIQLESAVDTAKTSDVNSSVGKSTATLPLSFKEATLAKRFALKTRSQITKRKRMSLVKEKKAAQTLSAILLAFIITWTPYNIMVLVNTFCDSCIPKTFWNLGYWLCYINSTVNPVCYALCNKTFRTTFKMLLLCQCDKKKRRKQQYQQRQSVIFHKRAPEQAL
How it was run: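 Radioligand displacement binding on human M3 receptor in CHO-derived membranes, 1 h incubation, filter-based scintillation counting. Primary screen in duplicate at 25 uM; actives followed up in concentration series; loss of signal versus DMSO.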

[8] = molecular target: human Muscarinic, M4 Receptor, CHRM4 (gene 1132) (UniProt P08173); assay: NVS_GPCR_hM4: NovaScreen (NVS) G Protein-Coupled Receptor Assay for human Muscarinic, M4 Receptor (AID 2283274)
Chain of human Muscarinic, M4 Receptor, CHRM4 (gene 1132) (P08173 whole entry, looked up): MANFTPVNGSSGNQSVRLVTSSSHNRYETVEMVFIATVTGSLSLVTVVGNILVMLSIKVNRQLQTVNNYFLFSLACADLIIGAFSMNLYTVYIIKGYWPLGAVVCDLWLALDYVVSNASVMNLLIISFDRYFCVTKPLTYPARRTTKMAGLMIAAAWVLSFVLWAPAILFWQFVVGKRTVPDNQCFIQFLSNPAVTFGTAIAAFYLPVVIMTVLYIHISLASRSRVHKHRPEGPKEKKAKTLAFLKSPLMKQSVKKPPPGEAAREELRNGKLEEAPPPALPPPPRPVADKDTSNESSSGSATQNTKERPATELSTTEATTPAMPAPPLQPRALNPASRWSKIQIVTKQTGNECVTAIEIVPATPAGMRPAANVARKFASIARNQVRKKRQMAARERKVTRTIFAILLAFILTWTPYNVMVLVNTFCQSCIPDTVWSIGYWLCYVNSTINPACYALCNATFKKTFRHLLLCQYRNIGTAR
How it was run: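 Filter-based scintillation counting of radioligand bound to CHO-expressed human M4 preparations after 1 h; loss of signal fitted versus DMSO. Initial duplicate testing at 25 uM, concentration-response follow-up for actives.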

[9] = molecular target: Muscarinic acetylcholine receptor M1 (Homo sapiens) (UniProt P11229); assay: NVS_GPCR_hM1: NovaScreen (NVS) G Protein-Coupled Receptor Assay for human Muscarinic, M1 Receptor (AID 2283270)
Chain of Muscarinic acetylcholine receptor M1 (Homo sapiens) (P11229 whole entry, looked up): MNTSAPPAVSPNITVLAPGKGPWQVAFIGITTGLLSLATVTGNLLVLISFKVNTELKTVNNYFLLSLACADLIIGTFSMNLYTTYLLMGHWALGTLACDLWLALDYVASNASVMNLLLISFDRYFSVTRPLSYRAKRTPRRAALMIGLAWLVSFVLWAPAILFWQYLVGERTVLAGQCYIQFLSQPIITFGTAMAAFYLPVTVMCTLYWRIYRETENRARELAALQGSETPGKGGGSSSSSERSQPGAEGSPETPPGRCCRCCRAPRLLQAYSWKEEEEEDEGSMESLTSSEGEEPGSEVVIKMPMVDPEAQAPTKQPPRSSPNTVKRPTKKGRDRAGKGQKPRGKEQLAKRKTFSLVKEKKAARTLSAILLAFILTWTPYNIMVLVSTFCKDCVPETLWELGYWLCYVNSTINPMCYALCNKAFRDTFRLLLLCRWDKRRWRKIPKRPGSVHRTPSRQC
How it was run: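 Actives from a duplicate 25 uM single-point screen were retested in concentration series. Binding measured as displacement of a radioligand from CHO-derived receptor preparation, 1 h incubation, filtration and scintillation counting, analysed as signal loss against DMSO.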

[10] = molecular target: human Neuropeptide Receptor Y1 (NPY1), NPY1R (gene 4886) (UniProt P25929); assay: NVS_GPCR_hNPY1: NovaScreen (NVS) G Protein-Coupled Receptor Assay for human Neuropeptide Receptor Y1 (NPY1) (AID 2283276)
Chain of human Neuropeptide Receptor Y1 (NPY1), NPY1R (gene 4886) (P25929 whole entry, looked up): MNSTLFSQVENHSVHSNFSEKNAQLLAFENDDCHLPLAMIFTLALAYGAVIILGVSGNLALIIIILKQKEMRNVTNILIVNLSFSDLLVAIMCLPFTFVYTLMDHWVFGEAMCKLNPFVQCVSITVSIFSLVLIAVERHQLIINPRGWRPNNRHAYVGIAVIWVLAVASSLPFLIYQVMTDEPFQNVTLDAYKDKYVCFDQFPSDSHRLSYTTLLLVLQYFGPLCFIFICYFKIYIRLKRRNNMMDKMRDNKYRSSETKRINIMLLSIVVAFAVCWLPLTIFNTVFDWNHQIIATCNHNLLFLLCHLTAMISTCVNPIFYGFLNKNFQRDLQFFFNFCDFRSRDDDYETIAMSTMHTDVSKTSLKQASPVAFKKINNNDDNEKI
How it was run: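 Displacement of specific radioligand from NPY1 receptor of SK-N-MC origin, read by filtration and scintillation after 1 h. Compounds first tested at 25 uM in duplicate, then actives in concentration series; signal loss relative to DMSO.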

**Q.** For CCCCSP(=O)(SCCCC)SCCCC, which outcome [1] is on record?
**A.** The outcome was “inactive”.

**Q.** How did the outcome [2] turn out when COc1cc(OC)nc(Sc2cccc(Cl)c2C(=O)O)n1 was run?
**A.** The outcome was “inactive”.

**Q.** Which outcome [3] does the source give for C[N+]1(C)CCCCC1 here?
**A.** Its outcome is “inactive”.

**Q.** And the outcome [4]?
**A.** The outcome was “inactive”.

**Q.** With CCCCOC(=O)[C@@H](C)Oc1ccc(Oc2ccc(C#N)cc2F)cc1 as the compound, how does the outcome [1] read?
**A.** Its outcome is “inactive”.

**Q.** For CCCOCC(=Nc1ccc(Cl)cc1C(F)(F)F)n1ccnc1, which AC50 [5] is on record?
**A.** Its AC50 is 9.19 µM (active).

**Q.** What about the outcome [3] of the same compound?
**A.** Its outcome is “inactive”.

**Q.** And the outcome [6]?
**A.** Its outcome is “inactive”.

**Q.** What does the source list for C[Si](Cn1cncn1)(c1ccc(F)cc1)c1ccc(F)cc1?
**A.** AC50 [7]: 11.6 µM (active); outcome [3]: inactive; AC50 [8]: 14.4 µM (active)

**Q.** With CCOP(=S)(OCC)Oc1ccc([N+](=O)[O-])cc1 as the compound, how does the AC50 [7] read?
**A.** The AC50 was 5.42 µM (active).

**Q.** What about the AC50 [8] of the same compound?
**A.** Its AC50 is 7.24 µM (active).

**Q.** CCOP(=O)(NC(C)C)Oc1ccc(SC)c(C)c1 (stereo not drawn) was tested. Which outcome [9] did it give?
**A.** The outcome was “inactive”.

**Q.** Which results are given for S=C1NCCN1?
**A.** outcome [3]: inactive; outcome [10]: inactive

**Q.** FC(F)C(F)(F)OCC(Cn1cncn1)c1ccc(Cl)cc1Cl (stereo not drawn) was tested. Which outcome [8] did it give?
**A.** The outcome was “inactive”.

**Q.** For CC[C@H](C)[C@H]1O[C@]2(C=C[C@@H]1C)C[C@@H]1C[C@@H](C/C=C(\C)[C@@H](O[C@H]3C[C@H](OC)[C@@H](O[C@H]4C[C@H](OC)[C@@H](NC)[C@H](C)O4)[C@H](C)O3)[C@@H](C)/C=C/C=C3\CO[C@@H]4[C@H](O)C(C)=C[C@@H](C(=O)O1)[C@]34O)O2, which AC50 [5] is on record?
**A.** The AC50 was 8.1 µM (active).

**Q.** And the AC50 [9]?
**A.** Its AC50 is 12.6 µM (active).

**Q.** And the AC50 [7]?
**A.** The AC50 was 10.1 µM (active).

**Q.** And the AC50 [8]?
**A.** Its AC50 is 12.9 µM (active).

**Q.** What about the AC50 [10] of the same compound?
**A.** The AC50 was 18.3 µM (active).

**Q.** And the AC50 [6]?
**A.** Its AC50 is 8.41 µM (active).

**Q.** What about the AC50 [1] of the same compound?
**A.** The AC50 was 0.00229 µM (active).

**Q.** CCc1cccc(CC)c1N(COC)C(=O)CCl was tested. Which outcome [6] did it give?
**A.** Its outcome is “inactive”.

**Q.** Which AC50 [5] does the source give for COP(=O)(OC)OC(Br)C(Cl)(Cl)Br (stereo not drawn) here?
**A.** Its AC50 is 11.8 µM (active).

**Q.** And the AC50 [10]?
**A.** Its AC50 is 15.5 µM (active).

**Q.** For Nc1nc(N)nc(NC2CC2)n1, which outcome [4] is on record?
**A.** Its outcome is “inactive”.
